Test results: publication PMC7862700, “An all-to-all approach to the identification of sequence-specific readers for epigenetic DNA modifications on cytosine”

Assays:
Experiment in all cases: DAPPL (digital affinity profiling via proximity ligation, sequencing); 10 mM Tris-HCl pH 7.5, 50 mM NaCl, 1 mM DTT, 4% glycerol, room temperature, 30 min; GST-TFs on glutathione beads, 16-mer random dsDNA library, 0.1% formaldehyde crosslink after washing; high values mean tight binding
Details in all cases: protein: recombinant; tags: N-terminal GST; dsDNA, one strand shown
ERF = biological target: T1, ERF (Homo sapiens, UniProt P50548 1-548)
T1 sequence: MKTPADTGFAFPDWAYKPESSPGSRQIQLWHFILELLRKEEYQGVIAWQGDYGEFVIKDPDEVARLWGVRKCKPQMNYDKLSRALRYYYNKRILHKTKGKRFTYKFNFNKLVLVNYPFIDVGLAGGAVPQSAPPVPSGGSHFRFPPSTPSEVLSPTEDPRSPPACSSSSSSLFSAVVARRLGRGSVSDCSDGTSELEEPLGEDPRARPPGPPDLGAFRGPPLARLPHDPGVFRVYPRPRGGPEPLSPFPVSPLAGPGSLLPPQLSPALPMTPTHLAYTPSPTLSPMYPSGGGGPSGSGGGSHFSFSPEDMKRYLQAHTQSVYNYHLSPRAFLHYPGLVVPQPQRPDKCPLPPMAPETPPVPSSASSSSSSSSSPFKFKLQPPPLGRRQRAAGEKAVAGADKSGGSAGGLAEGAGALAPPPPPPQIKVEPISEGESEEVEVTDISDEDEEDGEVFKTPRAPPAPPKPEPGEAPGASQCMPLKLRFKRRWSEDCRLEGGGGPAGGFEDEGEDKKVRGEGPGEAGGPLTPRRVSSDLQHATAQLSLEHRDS
Summary of the method: (§1)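 Human transcription factors fused to GST were expressed in yeast, captured on glutathione beads, given DNA barcodes and pooled with a GST-only negative control. Pools were incubated with 200 nmole of a 16-mer random double-stranded DNA library in Tris/NaCl/DTT/glycerol buffer at room temperature for 30 min. They were then washed, crosslinked with 0.1% formaldehyde, proximity-ligated (BsaI/T4 ligase, 1 h, 37 °C), PCR-amplified and sequenced on an Illumina NextSeq500. Binding signal is each 6-mer's read frequency for a factor divided by its frequency for the GST control.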

ETV3L = biological target: T2, ETV3L (Homo sapiens, UniProt Q6ZN32 1-361)
T2 sequence: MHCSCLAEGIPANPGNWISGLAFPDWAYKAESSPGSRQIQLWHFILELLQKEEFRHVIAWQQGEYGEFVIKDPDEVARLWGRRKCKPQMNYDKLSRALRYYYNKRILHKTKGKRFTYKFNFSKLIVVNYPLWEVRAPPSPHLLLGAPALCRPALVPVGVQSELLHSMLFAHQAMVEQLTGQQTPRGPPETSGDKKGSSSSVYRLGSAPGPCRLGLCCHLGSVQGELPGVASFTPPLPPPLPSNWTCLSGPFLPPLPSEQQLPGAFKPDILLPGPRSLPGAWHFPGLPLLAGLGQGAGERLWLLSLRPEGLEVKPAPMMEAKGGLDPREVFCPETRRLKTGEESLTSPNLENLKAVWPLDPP
Summary of the method: as §1

ETS2 = biological target: T3, ETS2 (Homo sapiens, UniProt P15036 1-469)
T3 sequence: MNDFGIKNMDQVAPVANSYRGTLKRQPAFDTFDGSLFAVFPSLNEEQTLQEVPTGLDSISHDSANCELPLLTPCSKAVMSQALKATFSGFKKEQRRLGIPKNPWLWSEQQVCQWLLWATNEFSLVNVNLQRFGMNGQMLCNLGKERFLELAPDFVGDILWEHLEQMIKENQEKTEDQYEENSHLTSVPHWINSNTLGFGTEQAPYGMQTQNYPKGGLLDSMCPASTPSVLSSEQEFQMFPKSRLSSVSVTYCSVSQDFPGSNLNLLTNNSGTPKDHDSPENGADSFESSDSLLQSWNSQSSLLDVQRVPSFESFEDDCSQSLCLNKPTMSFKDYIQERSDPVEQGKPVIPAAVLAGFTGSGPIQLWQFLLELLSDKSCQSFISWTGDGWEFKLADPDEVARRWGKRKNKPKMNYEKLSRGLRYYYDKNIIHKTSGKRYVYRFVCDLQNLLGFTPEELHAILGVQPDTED
Summary of the method: as §1

SPDEF = biological target: T4, SPDEF (Homo sapiens, UniProt O95238 1-335)
T4 sequence: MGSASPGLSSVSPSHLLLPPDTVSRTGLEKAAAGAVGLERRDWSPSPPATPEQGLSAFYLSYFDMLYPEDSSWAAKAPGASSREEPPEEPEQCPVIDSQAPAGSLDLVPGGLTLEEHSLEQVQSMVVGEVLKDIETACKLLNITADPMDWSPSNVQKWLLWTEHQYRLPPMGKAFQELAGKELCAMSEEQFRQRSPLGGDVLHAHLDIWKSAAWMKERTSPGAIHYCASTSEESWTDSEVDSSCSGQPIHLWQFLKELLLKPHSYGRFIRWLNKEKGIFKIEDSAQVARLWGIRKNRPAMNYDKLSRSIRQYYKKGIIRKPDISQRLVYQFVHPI
Summary of the method: as §1

ETV7 = biological target: T5, ETV7 (Homo sapiens, UniProt Q9Y603 1-341)
T5 sequence: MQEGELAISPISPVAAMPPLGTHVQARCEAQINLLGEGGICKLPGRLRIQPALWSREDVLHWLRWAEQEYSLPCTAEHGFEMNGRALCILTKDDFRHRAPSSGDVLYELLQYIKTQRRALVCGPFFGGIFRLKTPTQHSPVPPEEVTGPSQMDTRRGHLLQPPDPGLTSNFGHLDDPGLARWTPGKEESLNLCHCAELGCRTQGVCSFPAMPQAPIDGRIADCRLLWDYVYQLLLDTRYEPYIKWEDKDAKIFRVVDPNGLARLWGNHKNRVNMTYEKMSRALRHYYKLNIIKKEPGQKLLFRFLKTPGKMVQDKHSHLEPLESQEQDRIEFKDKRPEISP
Summary of the method: as §1

ELF5 = biological target: T6, ELF5 (Homo sapiens, UniProt Q9UKW6-2 1-255)
T6 sequence: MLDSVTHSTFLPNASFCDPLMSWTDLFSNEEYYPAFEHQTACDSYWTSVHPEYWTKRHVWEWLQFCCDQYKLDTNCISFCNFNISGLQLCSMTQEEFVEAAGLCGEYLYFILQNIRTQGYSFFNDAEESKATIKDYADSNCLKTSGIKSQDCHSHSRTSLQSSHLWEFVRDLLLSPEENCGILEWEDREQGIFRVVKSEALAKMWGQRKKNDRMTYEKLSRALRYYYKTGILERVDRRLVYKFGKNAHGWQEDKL
Summary of the method: as §1

ETV3 = biological target: T7, ETV3 (Homo sapiens, UniProt P41162-2 1-143)
T7 sequence: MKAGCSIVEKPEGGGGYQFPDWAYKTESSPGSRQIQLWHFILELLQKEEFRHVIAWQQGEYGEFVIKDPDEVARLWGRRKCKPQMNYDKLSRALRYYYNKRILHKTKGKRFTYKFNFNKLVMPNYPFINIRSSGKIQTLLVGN
Summary of the method: as §1

ETV6 = ETV6 (Homo sapiens, UniProt P41212 1-452)
Summary of the method: as §1

Chain of ETV6 (P41212 whole entry): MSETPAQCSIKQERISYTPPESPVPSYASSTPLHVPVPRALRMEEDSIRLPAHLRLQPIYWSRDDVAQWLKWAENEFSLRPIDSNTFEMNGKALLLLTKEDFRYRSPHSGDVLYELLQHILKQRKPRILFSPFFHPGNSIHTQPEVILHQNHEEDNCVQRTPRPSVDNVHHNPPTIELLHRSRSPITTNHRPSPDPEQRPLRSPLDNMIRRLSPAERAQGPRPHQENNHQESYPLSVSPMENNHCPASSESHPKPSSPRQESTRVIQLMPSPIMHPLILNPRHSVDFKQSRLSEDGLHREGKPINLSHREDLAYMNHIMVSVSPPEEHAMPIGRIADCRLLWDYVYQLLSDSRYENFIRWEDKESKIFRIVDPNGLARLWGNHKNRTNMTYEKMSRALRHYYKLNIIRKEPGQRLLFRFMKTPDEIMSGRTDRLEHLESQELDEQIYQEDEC

Sequence	binding signal (ERF)	binding signal (ETV3L)	binding signal (ETS2)	binding signal (SPDEF)	binding signal (ETV7)	binding signal (ELF5)	binding signal (ETV3)	binding signal (ETV6)
AAGCTA	1.18 fold enrichment (6-mer frequency, TF over GST control)	1.2 fold enrichment (6-mer frequency, TF over GST control)	1.14 fold enrichment (6-mer frequency, TF over GST control)	1.16 fold enrichment (6-mer frequency, TF over GST control)	1.2 fold enrichment (6-mer frequency, TF over GST control)	1.11 fold enrichment (6-mer frequency, TF over GST control)	1.2 fold enrichment (6-mer frequency, TF over GST control)	1.1 fold enrichment (6-mer frequency, TF over GST control)
GTCACA	1.11 fold enrichment (6-mer frequency, TF over GST control)	1.08 fold enrichment (6-mer frequency, TF over GST control)	1.14 fold enrichment (6-mer frequency, TF over GST control)	1.08 fold enrichment (6-mer frequency, TF over GST control)	1.09 fold enrichment (6-mer frequency, TF over GST control)	1.06 fold enrichment (6-mer frequency, TF over GST control)	1.01 fold enrichment (6-mer frequency, TF over GST control)	1.06 fold enrichment (6-mer frequency, TF over GST control)
TGGGCT	1.27 fold enrichment (6-mer frequency, TF over GST control)	1.45 fold enrichment (6-mer frequency, TF over GST control)	1.5 fold enrichment (6-mer frequency, TF over GST control)	1.28 fold enrichment (6-mer frequency, TF over GST control)	1.49 fold enrichment (6-mer frequency, TF over GST control)	1.32 fold enrichment (6-mer frequency, TF over GST control)	1.41 fold enrichment (6-mer frequency, TF over GST control)	1.32 fold enrichment (6-mer frequency, TF over GST control)
CTTTAG	1.16 fold enrichment (6-mer frequency, TF over GST control)	1.23 fold enrichment (6-mer frequency, TF over GST control)	1.17 fold enrichment (6-mer frequency, TF over GST control)	1.02 fold enrichment (6-mer frequency, TF over GST control)	1.2 fold enrichment (6-mer frequency, TF over GST control)	1.05 fold enrichment (6-mer frequency, TF over GST control)	1.28 fold enrichment (6-mer frequency, TF over GST control)	1.21 fold enrichment (6-mer frequency, TF over GST control)
TCCCGC	1.47 fold enrichment (6-mer frequency, TF over GST control)	1.44 fold enrichment (6-mer frequency, TF over GST control)	1.34 fold enrichment (6-mer frequency, TF over GST control)	1.5 fold enrichment (6-mer frequency, TF over GST control)	1.65 fold enrichment (6-mer frequency, TF over GST control)	1.59 fold enrichment (6-mer frequency, TF over GST control)	1.37 fold enrichment (6-mer frequency, TF over GST control)	1.5 fold enrichment (6-mer frequency, TF over GST control)
AATCAT	1.18 fold enrichment (6-mer frequency, TF over GST control)	1.18 fold enrichment (6-mer frequency, TF over GST control)	1.11 fold enrichment (6-mer frequency, TF over GST control)	1.07 fold enrichment (6-mer frequency, TF over GST control)	1.04 fold enrichment (6-mer frequency, TF over GST control)	1.18 fold enrichment (6-mer frequency, TF over GST control)	1.12 fold enrichment (6-mer frequency, TF over GST control)	1.16 fold enrichment (6-mer frequency, TF over GST control)
TGAAAC	1.17 fold enrichment (6-mer frequency, TF over GST control)	1.17 fold enrichment (6-mer frequency, TF over GST control)	1.3 fold enrichment (6-mer frequency, TF over GST control)	1.28 fold enrichment (6-mer frequency, TF over GST control)	1.28 fold enrichment (6-mer frequency, TF over GST control)	1.15 fold enrichment (6-mer frequency, TF over GST control)	1.28 fold enrichment (6-mer frequency, TF over GST control)	1.13 fold enrichment (6-mer frequency, TF over GST control)
TGTACC	1.17 fold enrichment (6-mer frequency, TF over GST control)	1.34 fold enrichment (6-mer frequency, TF over GST control)	1.38 fold enrichment (6-mer frequency, TF over GST control)	1.47 fold enrichment (6-mer frequency, TF over GST control)	1.26 fold enrichment (6-mer frequency, TF over GST control)	1.27 fold enrichment (6-mer frequency, TF over GST control)	1.35 fold enrichment (6-mer frequency, TF over GST control)	1.28 fold enrichment (6-mer frequency, TF over GST control)
